“And” between values parts separate entries of the source, which are not always exact repeats. Equal entries are not always repeated. Inconclusive results are not listed. The source made the active and inactive calls. Unless noted, cut-off not given; nearly all actives show AC50 up to about 30 µM.
Experiments:
[1] = Wnt pathway potentiators raising nuclear beta-catenin – imaging, WNT3A-conditioned medium, mouse C2C12, NPC library, primary screen (AID 1117326; in the data active means nuclear beta-catenin stimulation mostly above about 4.2%, no sharp cut-off; inactive means mostly below about 10%; further: reference of the scale not given here); conditions: stronger effect = higher value
[2] = stimulators of insulin release from INS-1E, primary screen, cell-based, 5 mM glucose, NPC library (AID 1117329;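 active means compound raises insulin release from rat beta cells at 5 mM glucose, no numeric limit stated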; further: reference of the scale not given here); conditions: rat INS-1E insulin secretion, at 10 µM, stronger effect = higher value
[3] = growth inhibition of GSK3B-pretreated HCT116 cells – cell-based, CellTiter-Glo, 0.2 to 20 µM (AID 1117336;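 active means compounds lowering colon cancer cell viability after pretreatment blocking the GSK3B kinase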); conditions: HCT116 viability after GSK3B inhibitor, at 20 µM, stronger effect = higher value
[4] = inhibition of endothelial tube formation, primary screen, imaging, VEGF stimulated, CD31 staining, tube area, NPC library (AID 1117340;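 active means compound that reduces growth-factor-driven endothelial tube area in a mixed cell culture, no cutoff stated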); conditions: VEGF-stimulated ADSC/ECFC co-culture, at 10 µM, stronger effect = higher value
[5] = GLP1 release stimulators, primary, NCI-H716, NPC library (AID 1117341;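 active means compound raises GLP1 secretion from the human gut endocrine cells, with no numeric limit stated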; further: reference of the scale not given here); conditions: NCI-H716 cells, at 10 µM, stronger effect = higher value
[6] = HCT116 colon cancer cell growth inhibition, primary screen, CellTiter-Glo luminescence, NPC library (AID 1117342;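 active means compounds that lower survival of HCT116 colon cancer cells in the luminescence readout, no numeric limit stated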); conditions: at 20 µM (top of the series)
[7] = reduced SW480 viability measured with CellTiter-Glo, NPC library, primary (AID 1117343;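 active means compounds that lower viability of the colon cancer cells in the luminescence readout, with no numeric limit stated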); conditions: CellTiter-Glo luminescence; at 20 µM (top of the series) unless noted
[8] = NPC library primary testing for decreased DLD-1 cell viability via CellTiter-Glo (AID 1117346;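 active means compounds that lower survival of DLD-1 colon cancer cells in the luminescence readout, no cutoff given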); conditions: DLD-1 viability, CellTiter-Glo luminescence; at 20 µM (top of the series)
[9] = viability loss in pontine glioma line – cell-based, JHH-DIPG-1, MIPE4.0, CellTiter-Glo, qHTS, dose response (AID 1347062; cut-off not given, nearly all actives have AC50 up to about 27 µM;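 on AC50: cells exposed to compound for two days before readout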); conditions: JHH-DIPG-1 viability, CellTiter-Glo ATP luminescence
[10] = viability loss in pontine glioma line – cell-based, SU-DIPG-IV, MIPE4.0, CellTiter-Glo, qHTS, dose response (AID 1347063); conditions: CellTiter-Glo ATP luminescence;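 further: compound exposure lasted 48 hours before the viability readout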
[11] = viability loss in pontine glioma line – cell-based, SU-DIPG-XXV, MIPE5.0, CellTiter-Glo, qHTS, dose response (AID 1347065; cut-off not given, nearly all actives have AC50 up to about 26 µM;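 further: cells exposed to compound for 48 hours before ATP readout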); conditions: CellTiter-Glo ATP luminescence
[12] = growth inhibition of DIPG cells – cell-based, MIPE4.0 library, CellTiter-Glo luminescence, qHTS (AID 1347066); conditions: SU-DIPG-VI viability, CellTiter-Glo ATP luminescence;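 further: cells exposed to compound for 48 hours before readout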
[13] = JHH-DIPG-1 glioma cell viability, MIPE5.0 library, CellTiter-Glo luminescence, qHTS (AID 1347067; cut-off not given, nearly all actives have AC50 up to about 26 µM;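 further: cells exposed to compound for 48 hours before readout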); conditions: JHH-DIPG-1 glioma viability, CellTiter-Glo ATP luminescence
[14] = growth inhibition of DIPG cells – cell-based, MIPE5.0 library, qHTS (AID 1347068; cut-off not given, nearly all actives have IC50 up to about 30 µM); conditions: SU-DIPG-XXV viability
[15] = viability loss with induced miR-34 in A549 – imaging, A549 dox-inducible miR-34, nuclei and caspase counts, primary screen (AID 1347080;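 active means compounds whose cell count with miR-34 switched on is under 0.7 times the count with it off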); conditions: A549 miR-34 inducible, Hoechst nuclei count, 48 h
[16] = MELAS cybrid and Rieske KO viability enhancers – cell-based, MELAS cybrids, Rieske KO mouse fibroblasts, CellTiter-Glo, primary screen (AID 1508586;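 active means mean z-score across replicates of 1.96 or higher in either the MELAS or the Rieske mutant cell line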;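 further: z relative to plate mean and SD of compound and empty wells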); conditions: low glucose
[17] = P. berghei load reduction in hepatocytes – cell-based, HepG2, luciferase luminescence, HepG2 viability, primary screen (AID 624349; in the data active means parasite load remaining mostly below about 12%, no sharp cut-off; inactive means mostly above about 10%;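 further: 100% = mean of DMSO negative control wells on the same plate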); conditions: P. berghei liver stage in HepG2, luciferase luminescence, concentration not given here; parasite load remaining: stronger effect = lower value; viability: measured here: HepG2 viability without parasites
[18] = blockers of cellular phospholipid synthesis – cell-based, LOPAC library, screen 4, primary screen (AID 1347384; call rule not given here); conditions: animal cells, phospholipid biosynthesis inhibition screen; at 10 µM
[19] = galactose survival enhancers in mitochondrial complex I cybrids – cell-based, galactose medium, ATP luminescence, primary screen (AID 1645843;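 active means z-score of at least 1.8 in each of two replicates, scored against plate mean and spread of sample wells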;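 further: positive z means more ATP and so rescue of galactose-driven cybrid death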); conditions: complex I mutant cybrid cells, 72 h, stronger effect = higher value
[20] = stronger effect = lower value, cell number ratio, induced over uninduced
[21] = measured here: relative caspase fold change +Dox/-Dox
[22] = measured here: total cells with miR-34 induction, stronger effect = lower value
[23] = measured here: total cells without miR-34 induction
[24] = MELAS cybrid survival, CellTiter-Glo 48 h, stronger effect = higher value
[25] = Rieske KO mouse fibroblast survival, CellTiter-Glo 72 h

O=C(O)c1nc(=O)[nH]c(=O)[nH]1
inactive: nuclear beta-catenin stimulation ([1]; at 10 µM) 0.4% | insulin secretion stimulation [2] -2.5% | viability decrease [3] -8.95% | tube area decrease [4] -8.3% | GLP1 secretion stimulation [5] 0.9% | inhibition of viability [6] -17.1% | viability decrease (inhibition) [7] 29% | viability decrease (inhibition) [8] 12.8% | outcome [9] | outcome [10] | outcome [11] | outcome [12] | outcome [13] | outcome [14]
0.2%: nuclear beta-catenin stimulation ([1]; stimulation, at 2 µM)

O=C(OC1C[C@H]2CC[C@@H](C1)[N+]21CCCC1)C(O)(c1ccccc1)c1ccccc1 (some centres not stated)
10400: cell count [15, 22]
0.872: fold change [15, 21]
inactive: nuclear beta-catenin stimulation ([1]; at 10 µM) -1.3% | insulin secretion stimulation [2] 1.3% | viability decrease [3] -50.2% | tube area decrease [4] 10.7% | GLP1 secretion stimulation [5] -3.1% | inhibition of viability [6] 7.13% | viability decrease (inhibition) [7] -11.6% | viability decrease (inhibition) [8] -9.1% | outcome [9] | outcome [10] | outcome [12] | fold change [15, 20] 1.02 | z-score [16, 24] -0.39
10200: cell count [15, 23]
0.689: z-score [16, 25]
-2%: nuclear beta-catenin stimulation ([1]; stimulation, at 2 µM)

CN(C)[C@@H](CCOc1cccc2ccccc12)c1ccccc1
active: viability decrease [3] 89.7% | inhibition of viability [6] 91.5% | viability decrease (inhibition) [7] 103% | viability decrease (inhibition) [8] 67% | AC50 [9] 20.9 µM | AC50 [10] 23.5 µM
inactive: nuclear beta-catenin stimulation ([1]; at 10 µM) 0.1% | insulin secretion stimulation [2] 9.9% | tube area decrease [4] 20.5% | GLP1 secretion stimulation [5] 6%
-0.4%: nuclear beta-catenin stimulation ([1]; stimulation, at 2 µM)

NC(=O)Cc1cccc(C(=O)c2ccccc2)c1N
0.903: fold change [15, 21]
2.6%: nuclear beta-catenin stimulation ([1]; stimulation, at 2 µM)
7400: cell count [15, 22]
8200: cell count [15, 23]
inactive: nuclear beta-catenin stimulation ([1]; at 10 µM) 3% | insulin secretion stimulation [2] -0.1% | viability decrease [3] 4.9% | tube area decrease [4] 12.4% | GLP1 secretion stimulation [5] -1.1% | inhibition of viability [6] -6.03% | viability decrease (inhibition) [7] -28.7% | viability decrease (inhibition) [8] 6.9% | outcome [9] | outcome [10] | outcome [12] | fold change [15, 20] 0.902 | z-score [16, 24] -0.418
-0.195: z-score [16, 25]

CN1C[C@H]2c3ccccc3Oc3ccc(Cl)cc3[C@@H]2C1
-0.7%: nuclear beta-catenin stimulation ([1]; stimulation, at 2 µM)
0.408: z-score [16, 25]
active: viability decrease (inhibition) [7] 80.6%
inactive: nuclear beta-catenin stimulation ([1]; at 10 µM) 0.7% | insulin secretion stimulation [2] 9% | viability decrease [3] 30.4% | tube area decrease [4] 28.3% | GLP1 secretion stimulation [5] 4.4% | inhibition of viability [6] 39.3% | viability decrease (inhibition) [8] 34.3% | outcome [9] | outcome [10] | outcome [12] | z-score [16, 24] 0.874

C[C@@H]1C[C@H]2[C@@H]3CCC4=CC(=O)C=C[C@]4(C)[C@@]3(Cl)[C@@H](O)C[C@]2(C)[C@@]1(OC(=O)c1ccco1)C(=O)CCl
4000: cell count [15, 22]
90.7% and 72.5%: viability [17]
5090: cell count [15, 23]
-0.104: z-score [16, 25]
1.68: fold change [15, 21]
inactive: parasite load remaining [17] 101% and 89.2% | nuclear beta-catenin stimulation ([1]; at 10 µM) 23.1% | insulin secretion stimulation [2] -0.7% | viability decrease [3] -43% | GLP1 secretion stimulation [5] 3.9% | outcome [14] | fold change [15, 20] 0.786 | z-score [16, 24] -1.01
2.8%: nuclear beta-catenin stimulation ([1]; stimulation, at 2 µM)
active: tube area decrease [4] 99.7% | inhibition of viability [6] 67% | viability decrease (inhibition) [7] 119% | viability decrease (inhibition) [8] 95.5% | AC50 [9] 4.69 µM | AC50 [10] 13.2 µM | AC50 [11] 29.5 µM | AC50 [12] 20.9 µM

O=c1[nH]c(=O)n([C@H]2C[C@H](O)[C@@H](CO)O2)cc1C(F)(F)F
active: nuclear beta-catenin stimulation ([1]; at 10 µM) 44.5% | viability decrease [3] 84.6% | tube area decrease [4] 99.5% | inhibition of viability [6] 84% | viability decrease (inhibition) [7] 98.1% | viability decrease (inhibition) [8] 41.5%
1.84: z-score [16, 25]
inactive: insulin secretion stimulation [2] 1.1% | GLP1 secretion stimulation [5] -3.2% | outcome [9] | outcome [11] | outcome [12] | outcome [13] | outcome [14] | z-score [16, 24] 0.972
39%: nuclear beta-catenin stimulation ([1]; stimulation, at 2 µM)

COc1cccc(N(C)C(=S)Oc2ccc3c(c2)CCCC3)n1
0.4%: nuclear beta-catenin stimulation ([1]; stimulation, at 2 µM)
inactive: nuclear beta-catenin stimulation ([1]; at 10 µM) 0.4% | insulin secretion stimulation [2] -2.1% | viability decrease [3] 48.8% | tube area decrease [4] 17.8% | GLP1 secretion stimulation [5] -2.3% | inhibition of viability [6] 13.6% | outcome [9] | outcome [10] | z-score [16, 24] 0.186
-0.761: z-score [16, 25]
active: viability decrease (inhibition) [7] 54.5% | viability decrease (inhibition) [8] 55.4%

CC1=C(C(=O)OC(C)C)C(c2cccc([N+](=O)[O-])c2)C(C(=O)OC2CN(C(c3ccccc3)c3ccccc3)C2)=C(N)N1 (configuration not stated)
2.2%: nuclear beta-catenin stimulation ([1]; stimulation, at 2 µM)
0.636: fold change [15, 21]
7560: cell count [15, 22]
active: viability decrease [3] 111% | tube area decrease [4] 109% | GLP1 secretion stimulation [5] 40.3% | inhibition of viability [6] 113% | viability decrease (inhibition) [7] 133% | viability decrease (inhibition) [8] 102%
8100: cell count [15, 23]
-0.252: z-score [16, 25]
inactive: nuclear beta-catenin stimulation ([1]; at 10 µM) -2% | insulin secretion stimulation [2] 5.2% | fold change [15, 20] 0.933 | z-score [16, 24] -0.296

NC1[C@H]2CN(c3nc4c(cc3F)c(=O)c(C(=O)O)cn4-c3ccc(F)cc3F)C[C@@H]12 (some centres not stated)
3150: cell count [15, 22]
0.5%: nuclear beta-catenin stimulation ([1]; stimulation, at 2 µM)
active: viability decrease [3] 64.3% | inhibition of viability [6] 58.4% | viability decrease (inhibition) [7] 82.9% | viability decrease (inhibition) [8] 58.6% | z-score [19] 2.21
inactive: nuclear beta-catenin stimulation ([1]; at 10 µM) -0.6% | insulin secretion stimulation [2] 17.5% | tube area decrease [4] 26.1% | GLP1 secretion stimulation [5] -0.1% | fold change [15, 20] 1.35 | outcome [18]
2330: cell count [15, 23]
1.08: fold change [15, 21]

Reference: PubChem BioAssay
